Test results from PubChem BioAssay (NCI).
This is part of a sample that, as a whole, favours compounds with a hit. Of some 79,000 tested, about 15% had one in any assay. Values without a mark were called inactive. Active and inactive are the calls of the source. No stated cut-off is given here; in the data, active means growth inhibition above about 70%; inactive means the rest.

Assay: NCI Yeast Anticancer Drug Screen. Data for the bub3 strain (AID 167)
Details: S. cerevisiae bub3 mutant strain, at 50.0 µM, stronger effect = higher value
Summary of the method: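 Part of a panel of yeast mutants defective in DNA damage repair or cell cycle regulation. Each strain is grown with compound, and inhibition is calculated relative to solvent-treated cultures.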

Row | SMILES | growth inhibition
1 | NC(=O)N/N=C/c1ccccc1O | -1.2%
2 | CCCCCC(=O)Oc1ccccc1OC | -7.85%
3 | C=C(C)COc1ccc(Nc2ccccc2)cc1 | 2.35%
4 | NCCCCCC(=O)O | -22%
5 | Cc1cc(Br)ccc1NC1=CC(=O)C(=O)c2ccccc21 | 13.2%
6 | Cc1cc2c(=O)cc(-c3ccncc3)oc2c(C(=O)O)c1C | 26.9%
7 | CC1(C)CC(C2=NCCO2)CC(C)(C)N1 | 15.2%
8 | C=CCOc1cc2c(cc1C(C)c1ccc(OCC)c(C)c1)OCO2 (centres undefined) | 7.15%
9 | COc1cccc(Oc2ccc(C)cc2)c1 | 8.95%
10 | CCOC(=O)c1nnn(Cc2ccccc2)c1N | 1.7%
11 | NC(=O)/C(=C(/O)C(=O)O)c1ccnc2ccccc12 | -4.2%
12 | C[Si](C)(C)c1ccc(-c2ccccc2)cc1 | 22.5%
13 | COC(=O)/C(=C\c1ccc(N(CCC#N)CCC#N)cc1)NC(=O)c1cc([N+](=O)[O-])ccc1Cl | -21.6%
14 | CC1C[C@]2(C)C(=NCCN)Nc3ccccc3[C@@H]2N(C)c2ccccc21 (some centres undefined) | -13.2%
15 | COC(=O)c1cc(=O)[nH]c(=O)[nH]1 | -13.5%
16 | CC(=O)c1cccc(NC(=O)Oc2ccc(C(=O)OCc3ccccc3)cc2)c1 | 92.2% (active)
17 | NC(=O)C(Cc1ccccc1)NC(=O)C1CCCN1 (centres undefined) | -6.1%
18 | COc1ccccc1NC(N)=S | -4%
19 | CN(C(=O)/C=C/c1ccccc1)c1ccccc1 | 43.3%
